Bioassay records (PubChem BioAssay)
Most compounds without a hit are left out; they make up all but 7.9% or so of the library.
HT1080 IDH1KD tx: toxicity to HT-1080 IDH1 knockdown cells (counter line); HT-1080 IDH1 knockdown viability, ATP luminescence, 48 h; Potency, µM (titrated, usually from 46.1 µM), hits mostly cytotoxic; actives 2% (n = 360,000)
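Luminescent ATP read-out (CellTiter-Glo, 10 min at room temperature) after 48 h compound exposure at 37 °C gave viability of IDH1-knockdown HT-1080 cells. Activity was normalised to DMSO and cell-free wells, then fitted as concentration-response curves.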
HT1080NT lethal: kills 2HG-producing HT-1080-NT fibrosarcoma cells. HT-1080-NT fibrosarcoma viability, CellTiter-Glo ATP luminescence, 48 h. Potency, µM (doses to about 46.1 µM), most hits filed as cytotoxic. actives 1.6% (n = 360,000). AID 686970;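 further: NT is the 2HG producing partner of a matched IDH1 knockdown line; nearly all actives have a fitted effect of over 55% in size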
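Compounds were tested in concentration-response format on HT-1080-NT cells for 48 hours at 37 degrees C. Cell viability came from CellTiter-Glo luminescence; curves were classified by r2, response magnitude and activity.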
SW480 rerep: DNA re-replication induction in SW480 cells; SW480 DNA re-replication, Hoechst DNA content imaging, 48 h; Potency, µM (top dose mostly 46.1 µM), usual class: activators; actives 1.8% (n = 340,000); further: nearly all actives have a fitted effect of over 55% in size
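Cells (250 per well) received 23 nL compound or DMSO by pin tool and were kept 48 hr at 37 C, 5% CO2. Nuclei were then stained with Hoechst for 40 min and scanned for DNA content.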
KB-V1 MDR tox: KB-V1 MDR subline cytotoxicity; KB-V1 MDR cells viability, CellTiter-Glo, 72 h; Potency, µM (highest dose often 46.1 µM), most hits filed as cytotoxic; actives 3.4% (n = 400,000); further: nearly all actives have a fitted effect of over 60% in size
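Cytotoxicity toward P-gp-expressing KB-V1 cells was determined as loss of CellTiter-Glo luminescence after 72 h at 37 degrees C. Compounds were tested in quantitative HTS format across a concentration range, with curves fitted to normalized data.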
KB-3-1 tox: kills parental KB-3-1 adenocarcinoma cells; actives 1.4% (n = 400,000); KB-3-1 viability, CellTiter-Glo ATP luminescence, 72 h; Potency, µM (titrated, usually from 46.1 µM), actives largely listed as cytotoxic; further: nearly all actives have a fitted effect of over 60% in size
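Screening of KB-3-1 cells (DMEM, 10% FBS, phenol-red free) ran from lowest to highest compound concentration; after 72 h at 37 °C viability was read luminescently and curves fitted.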
MCF10A rerep: inducers of DNA re-replication in MCF 10A breast cells. MCF 10A DNA re-replication, Hoechst nuclear intensity, 48 h. actives 2.9% (n = 350,000). Potency, µM (series often up to 46.1 µM), hits mostly activators; further: nearly all actives have a fitted effect of over 50% in size
Numbers stand for hits; i = inactive; ? = inconclusive; nt = no result given; [ ] = another dose, or the depositor's remark. The call rests on the fitted dose curve; in most records, active means well fitted curve in the direction sought with a large enough effect; inconclusive means small, poorly fitted or top-dose-only effect, or another doubt; inactive means no such curve, though single readings can be large; an effect the other way counts as inactive or inconclusive.

SMILES	HT1080 IDH1KD tx	HT1080NT lethal	SW480 rerep	KB-V1 MDR tox	KB-3-1 tox	MCF10A rerep
CC(C)(C)c1csc(N/N=C/c2cccnc2)n1	i	i	i	?	?	i
O=C(NNC(=O)c1ccccc1Br)c1cnccn1	?	i	i	?	i	i
COc1cc(N)ccc1Nc1c2ccccc2nc2ccccc12	23.1µM	?	nt	i	i	nt
Clc1cc2cccnc2c2ncccc12	i	i	i	i	?	i
CS(=O)(=O)N(CC(=O)Nc1ccccc1-c1ccccc1)c1cccc(F)c1	i	i	i	i	i	0.65µM
O=C(c1ccc(Br)c([N+](=O)[O-])c1)N1CCN(Cc2ccccc2)CC1	i	i	i	i	i	i
O=C(/C=C/c1ccccc1)c1ccc2c(c1)OCCCCO2	i	i	?	i	i	?
CC[C@]12c3[nH]c4ccccc4c3CCN1C(=O)C(CC(=O)NCCCn1ccnc1)C[C@@H]2C(=O)N1CCN(C(=O)C2CC2)CC1 (stereo not given in full)	i	i	i	i	i	i
O=C(Nc1ccc(C(=O)O)cc1)Nc1cccc([N+](=O)[O-])c1	i	i	i	i	i	i
COc1ccc(-c2ccc(CCC(=O)O)n2-c2ccccc2O)cc1	?	?	21µM	i	?	1.8µM
Cc1cc(OC(=O)c2ccc(S(=O)(=O)N3CCCCC3)cc2)c([N+](=O)[O-])c(=O)[nH]1	i	i	i	i	i	i
COc1ccc(/C=N\NC(=O)c2sccc2C)cc1Cn1nc(C)cc1C	i	i	i	6.5µM	?	i
CN(C)CCCNC(=O)/C=C/c1ccc2c(c1)OCO2	i	i	i	i	i	i
CSc1cccc(NC(=O)CCCOc2ccc(Cl)cc2Cl)c1	i	i	i	i	i	i
Clc1ccc(C[n+]2cc(-c3ccccc3)n3c2CCC3)cc1Cl	?	?	i	i	?	i
COc1ccc(CN(C)CC(=O)Nc2sc3c(c2C#N)CCC3)cc1OC	i	i	12µM	i	i	?
O=C(NCc1ccco1)c1cnn2c(C(F)F)cc(-c3ccccc3)nc12	i	i	i	i	i	8.2µM
Cc1cccc(C(=O)NC(=S)Nc2ccc(S(=O)(=O)N3CCN(C)CC3)cc2)c1	i	i	i	i	i	?
CCOC(=O)c1c(C)[nH]c(C(=O)CSc2nc(C)cc(C)n2)c1C	i	i	i	?	i	i
Cc1c(P(=S)(c2ccccc2)c2ccccc2)[n+]2ccccc2n1CCc1ccccc1	nt	nt	nt	i	13µM	nt
O=C1OC(/C(=C\Nc2ccc(F)cc2F)[N+](=O)[O-])c2ccccc21 (stereo not given)	18µM	?	i	i	i	i
CN(C(=O)c1cccc(NC(=O)Cc2cccc(NC(=O)C3CCN(C(=O)C4CCCCC4)CC3)c2)c1)C1CCC1	i	i	i	i	i	1.2µM
Cc1cc(NC(=O)CSc2nc3c(C)ccc(C)c3cc2C#N)no1	i	i	i	i	i	i
Cc1cc(C(C)(C)C)ccc1OCCCCN1CCCC1	i	i	i	i	i	13µM
O=c1oc(-c2ccc(O)c(O)c2)cc2cccc(O)c12	i	i	16.4µM	i	i	7.31µM
SMILES	HT1080 IDH1KD tx	HT1080NT lethal	SW480 rerep	KB-V1 MDR tox	KB-3-1 tox	MCF10A rerep
COc1cc(C#N)ccc1OCC(=O)Nc1cccc(S(=O)(=O)N2CCCC2)c1	i	i	i	16µM	i	i
CCOc1ccc(-n2c(-c3ccccc3)c[n+]3c2CCC3)cc1	8.2µM	?	i	?	i	i
COc1cc(C2c3cc4c(cc3C(OC3OC5COC(c6cccs6)OC5C(O)C3O)C3COC(=O)C23)OCO4)cc(OC)c1O (stereo not given)	?	?	?	i	4.1µM	?
CCOC(=O)c1c(Nc2cccc(C(=O)OC)c2)nnc(-c2ccccc2)c1-c1ccccc1	nt	nt	nt	13µM	i	nt
CC(C)OCCCNc1ncnc2c1[nH]c1ccccc12	?	?	i	?	7.31µM	i
COc1ccc(C(=O)c2ccc3oc(-c4ccc(OC)cc4)c(-c4ccc(O)cc4)c3c2)cc1	i	i	i	?	18.4µM	i
CCOC(=O)C1(CCCc2ccccc2)CCN(C(=O)CN2CCOC2=O)CC1	i	i	i	i	i	i
Cc1ccc(S(=O)(=O)Nc2cc(C)cc(CCNC=O)c2C)cc1	i	i	i	18.4µM	i	i
COCCCNC(=O)c1c[nH]c2ccc(S(=O)(=O)N3CCc4ccccc43)cc2c1=O	?	?	i	i	?	i
O=[N+]([O-])c1ccccc1C=CC=NN=Cc1ccccc1O	i	i	i	i	i	i
O=C(NCc1ccccc1)C(c1cccs1)N(Cc1cccs1)C(=O)c1cnccn1 (stereo not given)	i	i	i	2.59µM	i	?
CCc1ccc(CN(C)C(=O)c2cc(S(=O)(=O)N3CCN(CC)CC3)ccc2Cl)cc1	i	i	i	?	?	?
COc1ccc(NC(=O)Nc2ccc(Cc3ccncc3)cc2)cc1OC	i	i	i	i	i	i
COc1ccc(OC)c(COC(=O)c2cc([N+](=O)[O-])ccc2N2CCOCC2)c1	?	?	?	?	5.17µM	?
COC(=O)c1sccc1NC(=S)Nc1cc(C)cc(C)c1	i	i	i	?	i	i
CCNC(=S)N=Nc1c(O)[nH]c2ccc(C(C)C)cc12	i	i	i	3.7µM	i	i
CCOC(=O)c1cnc(SCc2nc(N)nc(Nc3ccc(C)cc3)n2)nc1N	?	?	?	?	?	10µM
Cc1cccc(NC(=O)c2cc(NC(=O)C3CCCCC3C(=O)O)ccc2N2CCCCC2)c1 (stereo not given)	i	i[9.24 µM]	i	i	i	15µM
Nc1ccn(C2OC(COP(=O)(O)O)C(O)C2O)c(=O)n1 (stereo not given)	i	i	0.65µM	?	?	?
CCOc1ccc(NC(=O)CN(C)CC(=O)Nc2ccc(Br)cc2F)cc1OCC	i	i	i	i	i	i
